This passage reports binding signal results from paper PMC8384837, “Expanding the binding specificity for RNA recognition by a PUF domain”.

Common to all, as to test: yeast three-hybrid, YBZ-1, SC-Leu-His + 0.5 mM 3-AT, 4 days
Holding throughout (conditions): tags: N-Gal4 AD-HA kept; label: inside an RPR1-promoter hybrid RNA with tandem MS2 sites; ssRNA

Experiment [1] deals with PUM1 PUF domain R3-ASE (Homo sapiens, UniProt Q14671 828-1176, C935A;R936S;Q939E). An outline of the steps:
(§1)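 The interaction score is the logarithmic change in variant frequency from input to selection. It uses log2, with a pseudocount of 1 for absent variants, and frequencies came from PCR-amplified, Illumina-sequenced repeat regions. The libraries were Pumilio-1 PUF domains randomized at the three base-contacting residues per repeat, co-expressed with matching RNA elements in strain YBZ-1 (LexA–MS2 coat fusion, HIS3 reporter). Plating lasted four days on SC-Leu (input) or SC-Leu-His + 0.5 mM 3-AT (selection).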

Experiment [2] concerns the target PUM1 PUF domain R3-WCS (Homo sapiens, UniProt Q14671 828-1176, C935W;R936C;Q939S). An outline of the steps:
as §1

Experiment [3] concerns the target PUM1 PUF domain R4-DFI (Homo sapiens, UniProt Q14671 828-1176, N971D;H972F;Q975I). An outline of the steps: as §1
The target of experiment [4] is PUM1 PUF domain R4-EYQ (Homo sapiens, UniProt Q14671 828-1176, N971E;H972Y). A digest of the protocol:
as §1

Experiment [5] has as its target PUM1 PUF domain R4-SNV (Homo sapiens, UniProt Q14671 828-1176, N971S;H972N;Q975V). An outline of the steps:
as §1

In experiment [6] the target is PUM1 PUF domain R4-TPE (Homo sapiens, UniProt Q14671 828-1176, N971T;H972P;Q975E). A digest of the protocol: as §1
Experiment [7] concerns the target PUM1 PUF domain R8-LRK (Homo sapiens, UniProt Q14671 828-1176, N1122L;Y1123R;Q1126K). A digest of the protocol:
as §1

In experiment [8] the target is PUM1 PUF domain R4-NRC (Homo sapiens, UniProt Q14671 828-1176, H972R;Q975C). An outline of the steps: as §1
Experiment [9] has as its target PUM1 PUF domain R7-QSR (Homo sapiens, UniProt Q14671 828-1176, S1079Q;N1080S;E1083R). An outline of the steps:
as §1

The target of experiment [10] is PUM1 PUF domain R3-VWC (Homo sapiens, UniProt Q14671 828-1176, C935V;R936W;Q939C). A digest of the protocol: as §1

In the case of “GGCUAGAACUAGUGGAUCCCCCGGCGCCCGGCGGCUCGAGCCCGGGUAAGUGUAAGUAGUCUGCAUGCCGCCGGGCGCCAUGCCUGCAGGUCGACUCUAGAAAACAUG”, the binding signal in [1] was 4.6 log2 enrichment (interaction score); in experiment [2], 2.96 log2 enrichment (interaction score).
With “GGCUAGAACUAGUGGAUCCCCCGGCGCCCGGCGGCUCGAGCCCGGGUAAGUGUACAUAGUCUGCAUGCCGCCGGGCGCCAUGCCUGCAGGUCGACUCUAGAAAACAUG”, the values for the binding signal in experiment [3], in [4] and in experiment [5] were 3.24 log2 enrichment (interaction score), 3.27 log2 enrichment (interaction score) and 3.34 log2 enrichment (interaction score), respectively.
Turning to “GGCUAGAACUAGUGGAUCCCCCGGCGCCCGGCGGCUCGAGCCCGGGUAAGUGUAUAUAGUCUGCAUGCCGCCGGGCGCCAUGCCUGCAGGUCGACUCUAGAAAACAUG”, the binding signal is 3.03 log2 enrichment (interaction score) in [6] and 3.72 log2 enrichment (interaction score) in experiment [5].
Take “GGCUAGAACUAGUGGAUCCCCCGGCGCCCGGCGGCUCGAGCCCGGGUAAGCGUAAAUAGUCUGCAUGCCGCCGGGCGCCAUGCCUGCAGGUCGACUCUAGAAAACAUG”: the binding signal in [7] was 2.19 log2 enrichment (interaction score).
Consider “GGCUAGAACUAGUGGAUCCCCCGGCGCCCGGCGGCUCGAGCCCGGGUAAGUGUAAAUAGUCUGCAUGCCGCCGGGCGCCAUGCCUGCAGGUCGACUCUAGAAAACAUG”, for which the binding signal is 1.28 log2 enrichment (interaction score) in experiment [7], 1.61 log2 enrichment (interaction score) in experiment [4], 1.05 log2 enrichment (interaction score) in experiment [5] and 3.78 log2 enrichment (interaction score) in experiment [8].
As to “GGCUAGAACUAGUGGAUCCCCCGGCGCCCGGCGGCUCGAGCCCGGGUAAGUUUAAAUAGUCUGCAUGCCGCCGGGCGCCAUGCCUGCAGGUCGACUCUAGAAAACAUG”, the binding signal in [9] is 3.84 log2 enrichment (interaction score).
With “GGCUAGAACUAGUGGAUCCCCCGGCGCCCGGCGGCUCGAGCCCGGGUAAGUGUAAUUAGUCUGCAUGCCGCCGGGCGCCAUGCCUGCAGGUCGACUCUAGAAAACAUG”, the binding signal in experiment [10] was 3.83 log2 enrichment (interaction score); in experiment [2], 1.01 log2 enrichment (interaction score).
